# Results as given in PubChem BioAssay (EPA / NIEHS).
# Inconclusive results are not listed. Activity calls are given as the source filed them. How the source made its calls, unless noted: active means hit-call score of the fitted dose curve at least 0.9, where 1 is the maximum; inactive means score below 0.9.
# Key:
# [1] = target: Paired box protein Pax-6 (Homo sapiens) (UniProt P26367); experiment: ATG_Pax6_CIS: Attagene CIS-FACTORIAL HepG2 Assay for human Paired Box 6 (PAX6) (AID 2282956); conditions: HepG2 CIS-FACTORIAL PAX6 reporter transcription, RNA readout; actives raise or lower the signal
# Method in brief: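 Readout: reporter transcript fluorescence after RT-PCR and capillary electrophoresis. Cells: HepG2, transiently transfected with cis-regulated MRTUs. Exposure 24 h. Gain or loss of signal fitted bidirectionally relative to DMSO.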
# [2] = ATG_PXRE_CIS: Attagene CIS-FACTORIAL HepG2 Assay for human Pregnane X Receptor Element (PXRE) (AID 2282957); conditions: HepG2 Attagene CIS-FACTORIAL PXRE reporter, mRNA; actives raise or lower the signal
# Method in brief: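 Reporter transcripts under endogenous PXR-responsive cis-regulation quantified from total RNA of transfected HepG2 cells 24 h post-dosing, via RT-PCR with fluorescent primer extension and capillary electrophoresis. Gain or loss of signal fitted against DMSO baseline.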
# [3] = ATG_PPRE_CIS: Attagene CIS-FACTORIAL HepG2 Assay for human Peroxisome Proliferator-activated Response Element (PPRE) (AID 2282958); conditions: HepG2 PPRE cis-element reporter, Attagene transcription factor profiling; actives raise or lower the signal
# Method in brief: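 HepG2 cells transiently transfected with multiplexed cis-element reporter units measure endogenous transcription factor activity. After 24 h compound exposure, reporter mRNA is quantified by RT-PCR, 6-FAM labeling, HpaI digestion and capillary electrophoresis; bidirectional fits are made against DMSO baseline.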
# [4] = ATG_RORE_CIS: Attagene CIS-FACTORIAL HepG2 Assay for human RAR-related Orphan Receptor Element (RORE) (AID 2282959); conditions: HepG2 Attagene cis-factorial RORE reporter, mRNA; actives raise or lower the signal
# Method in brief: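 HepG2 cells transiently transfected with multiple cis-element reporter transcription units, exposed to chemical for 24 h. Reporter mRNA quantified by RT-PCR, 6-FAM primer-extension labeling, HpaI digestion and capillary electrophoresis; bidirectional fit versus DMSO baseline.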
# [5] = ATG_Sox_CIS: Attagene CIS-FACTORIAL HepG2 Assay for human SRY-box transcription factor (SOX) (AID 2282960); conditions: HepG2 Attagene cis-factorial SOX reporter, mRNA; actives raise or lower the signal
# Method in brief: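 HepG2 cells transiently transfected with cis-element-driven multiple reporter transcription units, dosed 24 h; reporter mRNA measured by RT-PCR, FAM labelling, HpaI digestion and capillary electrophoresis. Bidirectional fit versus DMSO baseline.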
# [6] = target: Transcription factor Sp1 (Homo sapiens) (UniProt P08047); experiment: ATG_Sp1_CIS: Attagene CIS-FACTORIAL HepG2 Assay for human Specificity Protein 1 (Sp1) (AID 2282961); conditions: HepG2 Sp1 cis-reporter transcription, actives raise or lower the signal
# Method in brief: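 HepG2 cells transiently transfected with multiple reporter transcription units driven by cis-regulatory elements; Sp1-responsive reporter mRNA measured 24 h after dosing by RT-PCR and capillary electrophoresis fluorescence, fitted bidirectionally against DMSO baseline.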
# [7] = ATG_SREBP_CIS: Attagene CIS-FACTORIAL HepG2 Assay for human Sterol Regulatory Element Binding (SREBP) (AID 2282962); conditions: HepG2 Attagene cis-factorial SREBP reporter, mRNA; actives raise or lower the signal
# Method in brief: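 Readout: fluorescent reporter-transcript peaks resolved by capillary electrophoresis after RT-PCR. Cells were human HepG2 carrying transfected cis-promoter reporter constructs, dosed for 24 h. Gain or loss of signal was fitted against DMSO controls.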
# [8] = target: Signal transducer and activator of transcription 3 (Homo sapiens) (UniProt P40763); experiment: ATG_STAT3_CIS: Attagene CIS-FACTORIAL HepG2 Assay for human Signal Transducer and Activator of Transcription 3 (STAT3) (AID 2282963); conditions: HepG2, Attagene cis-factorial STAT3 reporter transcription; actives raise or lower the signal
# Method in brief: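 Fluorescence intensity of 6-FAM-labelled reporter fragments, separated by capillary electrophoresis after RT-PCR, gave the signal. Cells were HepG2 transfected with cis-element reporter units and treated 24 h; fitting was bidirectional relative to DMSO.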
# [9] = ATG_TA_CIS: Attagene CIS-FACTORIAL HepG2 Assay for human TA Basal Promoter (AID 2282964); conditions: HepG2 Attagene CIS-factorial TA basal promoter reporter; actives raise or lower the signal
# Method in brief: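 Transfected HepG2, 24 h compound exposure; RNA → RT-PCR → FAM primer extension → HpaI cut → CE fluorescence. Gain/loss-of-signal fitted against DMSO negative control. Background-control readout.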
# [10] = ATG_TCF_b_cat_CIS: Attagene CIS-FACTORIAL HepG2 Assay for human T-Cell-Factor with beta-catenin (TCF/b-cat) (AID 2282965); conditions: HepG2 TCF/beta-catenin cis-reporter transcription, actives raise or lower the signal
# Method in brief: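 HepG2, transient MRTU transfection, cis-element-driven reporters (endogenous TFs). 24 h compound exposure. Readout: reporter mRNA by RT-PCR + 6-FAM primer extension, HpaI digest, capillary electrophoresis. Gain/loss fit vs DMSO baseline.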
# [11] = ATG_TAL_CIS: Attagene CIS-FACTORIAL HepG2 Assay for human TAL Basal Promoter (AID 2282966); conditions: HepG2 Attagene cis-factorial TAL promoter reporter; actives raise or lower the signal;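 further: background control endpoint measuring basal TAL promoter reporter mRNA not a specific factor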
# Method in brief: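 Background-control endpoint: basal TAL promoter reporter transcripts in transiently transfected HepG2, measured 24 h after dosing. Read-out by RT-PCR with fluorescent primer extension and capillary electrophoresis; gain or loss of signal fitted relative to DMSO.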
# [12] = ATG_TGFb_CIS: Attagene CIS-FACTORIAL HepG2 Assay for human Transforming Growth Factor (TGF) (AID 2282967); conditions: HepG2 Attagene CIS TGFb reporter, mRNA transcription; actives raise or lower the signal
# Method in brief: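 Readout: fluorescently labeled reporter cDNA fragments resolved by capillary electrophoresis after RT-PCR. Transfected HepG2 cells dosed for 24 h; endogenous TF activity at TGFB1-linked cis element; gain or loss fitted relative to DMSO.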
# [13] = ATG_VDRE_CIS: Attagene CIS-FACTORIAL HepG2 Assay for human Vitamin D Receptor Element (VDRE) (AID 2282968); conditions: HepG2 VDRE cis-reporter transcription, actives raise or lower the signal
# Method in brief: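 Compounds were applied for 24 h to HepG2 cells transfected with promoter-regulated reporter units. Total RNA was reverse-transcribed, and reporter amplicons were fluorescently labelled and sized by capillary electrophoresis.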
# [14] = target: Nuclear receptor subfamily 1 group I member 3 (Homo sapiens) (UniProt Q14994); experiment: ATG_CAR_TRANS: Attagene TRANS-FACTORIAL HepG2 Assay for human Constitutive Androstane Receptor (CAR) (AID 2282969; active means hit-call score of the fitted dose curve at least 0.9, where 1 is the maximum;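 further: activators raise reporter mRNA above DMSO so AC50 marks induction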); conditions: HepG2 Attagene TRANS-FACTORIAL CAR reporter
# Method in brief: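 Transiently transfected HepG2, multiplex TRANS reporters (CAR-Gal4 chimera driving GAL4-UAS reporter). 24 h dosing. Readout: reporter transcript by RT-PCR + capillary electrophoresis, fluorescence intensity; positive direction vs DMSO.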
# [15] = ATG_M_19_TRANS: Attagene TRANS-FACTORIAL HepG2 Assay for M19 Transcription Factor (Internal Marker) (AID 2282974; active means hit-call score of the fitted dose curve at least 0.9, where 1 is the maximum); conditions: HepG2 Attagene TRANS-FACTORIAL M19 internal marker reporter
# Method in brief: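 HepG2 cells transiently transfected with multiple GAL4-UAS reporter transcription units were exposed to chemicals for 24 h. Reporter mRNA was read by RT-PCR, 6-FAM primer extension, HpaI digestion and capillary electrophoresis; gain of signal fitted relative to DMSO.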
# [16] = ATG_GAL4_TRANS: Attagene TRANS-FACTORIAL HepG2 Assay for GAL4 (Internal Marker) (AID 2282976; active means hit-call score of the fitted dose curve at least 0.9, where 1 is the maximum); conditions: HepG2 Attagene TRANS GAL4 internal marker reporter
# Method in brief: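 In transfected human HepG2 liver cells dosed 24 h, GAL4 reporter mRNA serves as a baseline marker. Detection by RT-PCR with fluorescent capillary electrophoresis, activity fitted upward relative to DMSO.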
# [17] = target: X-box-binding protein 1 (Homo sapiens) (UniProt P17861); experiment: ATG_Xbp1_CIS: Attagene CIS-FACTORIAL HepG2 Assay for human X-box Binding Protein 1 (XBP1) (AID 2282972); conditions: HepG2 XBP1 cis-element reporter, Attagene multiplex; actives raise or lower the signal
# Method in brief: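 Read-out: fluorescent reporter mRNA fragments resolved by capillary electrophoresis after RT-PCR. Human HepG2 liver cells carried transfected cis-promoter reporter units and were exposed to chemicals for 24 hours. Gain or loss of signal fitted relative to DMSO baseline.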
# [18] = target: Steroid hormone receptor ERR1 (Homo sapiens) (UniProt P11474); experiment: ATG_ERRa_TRANS: Attagene TRANS-FACTORIAL HepG2 Assay for human Estrogen-Related Receptor alpha (ERRa) (AID 2282971; active means hit-call score of the fitted dose curve at least 0.9, where 1 is the maximum); conditions: HepG2 Attagene TRANS reporter, ERRa transactivation
# Method in brief: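 Reporter transcripts from ERRa-Gal4 chimera activity measured in transiently transfected human HepG2 cells 24 hours after dosing, using RT-PCR with 6-FAM primer extension, HpaI digestion and capillary electrophoresis; DMSO is baseline.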
# [19] = target: Estrogen-related receptor gamma (Homo sapiens) (UniProt P62508); experiment: ATG_ERRg_TRANS: Attagene TRANS-FACTORIAL HepG2 Assay for human Estrogen-Related Receptor gamma (ERRg) (AID 2282977; active means hit-call score of the fitted dose curve at least 0.9, where 1 is the maximum;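 further: hits increase reporter signal over DMSO so potencies reflect activators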); conditions: HepG2 Attagene TRANS reporter, ERRg transactivation
# Method in brief: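 Induction of reporter transcripts through a chimeric NR-Gal4 protein is quantified in transfected human HepG2 liver cells after 24 h chemical exposure, using RT-PCR with capillary electrophoresis detection and DMSO as baseline.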
# [20] = target: Glucocorticoid receptor (Homo sapiens) (UniProt P04150); experiment: ATG_GR_TRANS: Attagene TRANS-FACTORIAL HepG2 Assay for human Glucocorticoid Receptor (GR) (AID 2282978; active means hit-call score of the fitted dose curve at least 0.9, where 1 is the maximum;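 further: activators score as hits since higher reporter transcript over DMSO is fitted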); conditions: HepG2 Attagene TRANS GR reporter, mRNA transcription
# Method in brief: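 HepG2 cells transiently transfected with multiplexed reporter units in which chimeric NR-GAL4 proteins drive GAL4-UAS reporters; 24 h compound exposure. Reporter mRNA measured by RT-PCR, 6-FAM labelling, HpaI digestion and capillary electrophoresis; gain-of-signal fitted versus DMSO.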
# Chain of X-box-binding protein 1 (Homo sapiens) (P17861 whole entry, looked up, the tested form may be a part): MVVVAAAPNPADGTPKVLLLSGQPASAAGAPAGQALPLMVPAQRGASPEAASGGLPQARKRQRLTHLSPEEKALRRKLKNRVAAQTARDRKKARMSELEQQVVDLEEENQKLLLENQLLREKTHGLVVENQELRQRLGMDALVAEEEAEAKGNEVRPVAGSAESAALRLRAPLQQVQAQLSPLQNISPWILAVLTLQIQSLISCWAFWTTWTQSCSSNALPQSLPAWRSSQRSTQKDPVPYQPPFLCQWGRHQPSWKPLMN
# Chain of Glucocorticoid receptor (Homo sapiens) (P04150 whole entry, looked up, the tested form may be a part): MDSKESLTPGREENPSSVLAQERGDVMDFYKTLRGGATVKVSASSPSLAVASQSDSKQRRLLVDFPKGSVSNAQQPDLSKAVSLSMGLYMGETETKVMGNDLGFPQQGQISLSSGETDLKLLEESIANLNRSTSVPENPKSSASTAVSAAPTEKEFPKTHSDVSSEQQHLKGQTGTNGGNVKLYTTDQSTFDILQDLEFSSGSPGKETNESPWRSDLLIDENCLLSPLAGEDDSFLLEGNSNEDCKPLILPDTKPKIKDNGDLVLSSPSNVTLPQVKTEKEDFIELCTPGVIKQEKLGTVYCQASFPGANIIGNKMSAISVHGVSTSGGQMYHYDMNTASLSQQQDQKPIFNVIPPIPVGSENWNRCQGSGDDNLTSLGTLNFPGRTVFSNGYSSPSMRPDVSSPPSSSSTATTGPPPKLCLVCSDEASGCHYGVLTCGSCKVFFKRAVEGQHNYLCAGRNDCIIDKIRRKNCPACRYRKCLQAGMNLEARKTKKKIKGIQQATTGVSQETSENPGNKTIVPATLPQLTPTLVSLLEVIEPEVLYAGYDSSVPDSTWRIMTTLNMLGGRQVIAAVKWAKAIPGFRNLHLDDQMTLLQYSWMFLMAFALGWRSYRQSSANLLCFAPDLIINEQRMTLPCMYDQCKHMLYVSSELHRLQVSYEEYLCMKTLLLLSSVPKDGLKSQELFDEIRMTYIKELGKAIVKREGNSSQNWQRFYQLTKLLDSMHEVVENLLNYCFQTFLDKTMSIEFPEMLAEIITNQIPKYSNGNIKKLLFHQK
# Chain of Signal transducer and activator of transcription 3 (Homo sapiens) (P40763 whole entry, looked up, the tested form may be a part): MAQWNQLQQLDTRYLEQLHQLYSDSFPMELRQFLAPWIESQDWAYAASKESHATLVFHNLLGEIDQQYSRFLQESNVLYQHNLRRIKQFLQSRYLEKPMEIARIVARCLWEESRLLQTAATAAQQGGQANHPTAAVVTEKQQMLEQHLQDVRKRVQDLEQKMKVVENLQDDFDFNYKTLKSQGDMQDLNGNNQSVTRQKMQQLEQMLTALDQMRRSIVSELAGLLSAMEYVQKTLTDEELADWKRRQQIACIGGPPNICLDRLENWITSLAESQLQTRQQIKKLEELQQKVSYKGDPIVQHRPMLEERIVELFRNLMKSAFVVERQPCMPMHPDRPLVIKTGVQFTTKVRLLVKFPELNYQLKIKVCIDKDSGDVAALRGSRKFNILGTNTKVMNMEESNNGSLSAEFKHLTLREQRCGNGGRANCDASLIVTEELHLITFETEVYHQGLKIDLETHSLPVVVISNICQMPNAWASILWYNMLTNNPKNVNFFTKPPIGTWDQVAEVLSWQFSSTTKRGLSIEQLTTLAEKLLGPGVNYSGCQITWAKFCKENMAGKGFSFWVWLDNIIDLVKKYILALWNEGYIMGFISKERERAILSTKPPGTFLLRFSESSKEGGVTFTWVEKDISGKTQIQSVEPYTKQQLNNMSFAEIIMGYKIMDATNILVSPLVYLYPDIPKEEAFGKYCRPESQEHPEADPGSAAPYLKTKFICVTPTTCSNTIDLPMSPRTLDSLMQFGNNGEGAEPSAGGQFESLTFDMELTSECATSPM
# Chain of Paired box protein Pax-6 (Homo sapiens) (P26367 whole entry, looked up): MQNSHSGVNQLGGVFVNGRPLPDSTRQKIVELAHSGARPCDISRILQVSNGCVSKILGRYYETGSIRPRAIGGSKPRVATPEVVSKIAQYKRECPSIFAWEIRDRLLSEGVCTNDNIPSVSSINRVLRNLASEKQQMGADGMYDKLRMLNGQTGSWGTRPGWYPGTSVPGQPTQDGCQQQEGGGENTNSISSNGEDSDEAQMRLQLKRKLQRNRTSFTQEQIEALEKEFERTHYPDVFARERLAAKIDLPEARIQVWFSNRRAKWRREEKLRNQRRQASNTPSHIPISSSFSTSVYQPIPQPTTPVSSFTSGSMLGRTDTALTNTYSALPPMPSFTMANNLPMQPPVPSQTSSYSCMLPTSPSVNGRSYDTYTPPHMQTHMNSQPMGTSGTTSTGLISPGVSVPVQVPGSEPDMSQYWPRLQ
# Chain of Transcription factor Sp1 (Homo sapiens) (P08047 whole entry, looked up): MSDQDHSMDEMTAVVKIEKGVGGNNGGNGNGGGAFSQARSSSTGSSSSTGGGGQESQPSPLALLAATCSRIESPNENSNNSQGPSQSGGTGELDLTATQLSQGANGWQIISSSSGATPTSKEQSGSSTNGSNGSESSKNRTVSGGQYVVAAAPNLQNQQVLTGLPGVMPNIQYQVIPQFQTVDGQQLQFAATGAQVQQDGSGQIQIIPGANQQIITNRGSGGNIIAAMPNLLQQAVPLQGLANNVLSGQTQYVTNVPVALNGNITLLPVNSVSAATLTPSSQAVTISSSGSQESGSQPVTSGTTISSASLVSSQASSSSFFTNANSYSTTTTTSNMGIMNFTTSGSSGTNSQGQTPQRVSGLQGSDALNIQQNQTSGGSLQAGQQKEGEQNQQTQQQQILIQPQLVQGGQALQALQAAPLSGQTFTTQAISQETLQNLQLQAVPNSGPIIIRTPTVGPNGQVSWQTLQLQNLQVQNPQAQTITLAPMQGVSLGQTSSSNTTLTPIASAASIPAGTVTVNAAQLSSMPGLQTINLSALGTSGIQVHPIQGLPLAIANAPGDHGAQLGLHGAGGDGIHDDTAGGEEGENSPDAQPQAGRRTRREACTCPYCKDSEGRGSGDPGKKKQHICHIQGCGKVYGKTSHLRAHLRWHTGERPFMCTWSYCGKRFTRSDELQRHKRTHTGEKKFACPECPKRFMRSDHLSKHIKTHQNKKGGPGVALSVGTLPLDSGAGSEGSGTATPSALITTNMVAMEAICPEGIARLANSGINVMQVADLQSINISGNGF
# Chain of Nuclear receptor subfamily 1 group I member 3 (Homo sapiens) (Q14994 whole entry, looked up, the tested form may be a part): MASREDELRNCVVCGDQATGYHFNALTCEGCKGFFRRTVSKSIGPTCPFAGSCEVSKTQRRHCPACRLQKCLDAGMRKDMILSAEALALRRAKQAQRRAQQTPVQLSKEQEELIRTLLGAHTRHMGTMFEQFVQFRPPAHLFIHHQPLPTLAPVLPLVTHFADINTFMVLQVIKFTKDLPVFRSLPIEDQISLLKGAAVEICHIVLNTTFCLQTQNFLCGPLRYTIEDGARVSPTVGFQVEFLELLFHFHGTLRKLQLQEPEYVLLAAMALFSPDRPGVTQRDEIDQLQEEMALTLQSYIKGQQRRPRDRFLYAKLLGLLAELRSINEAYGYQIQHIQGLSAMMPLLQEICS
# Chain of Steroid hormone receptor ERR1 (Homo sapiens) (P11474 whole entry, looked up, the tested form may be a part): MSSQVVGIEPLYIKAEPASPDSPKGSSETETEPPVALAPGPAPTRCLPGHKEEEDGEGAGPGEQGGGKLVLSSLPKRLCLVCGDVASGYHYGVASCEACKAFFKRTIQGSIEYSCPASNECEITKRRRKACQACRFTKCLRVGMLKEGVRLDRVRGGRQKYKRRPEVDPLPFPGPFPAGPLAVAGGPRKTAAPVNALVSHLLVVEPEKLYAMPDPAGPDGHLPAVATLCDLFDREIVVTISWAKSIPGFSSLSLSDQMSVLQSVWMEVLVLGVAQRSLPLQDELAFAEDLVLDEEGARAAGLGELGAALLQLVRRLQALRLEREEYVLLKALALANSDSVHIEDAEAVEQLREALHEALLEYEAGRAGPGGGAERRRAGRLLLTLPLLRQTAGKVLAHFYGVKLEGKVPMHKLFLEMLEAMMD
# Chain of Estrogen-related receptor gamma (Homo sapiens) (P62508 whole entry, looked up, the tested form may be a part): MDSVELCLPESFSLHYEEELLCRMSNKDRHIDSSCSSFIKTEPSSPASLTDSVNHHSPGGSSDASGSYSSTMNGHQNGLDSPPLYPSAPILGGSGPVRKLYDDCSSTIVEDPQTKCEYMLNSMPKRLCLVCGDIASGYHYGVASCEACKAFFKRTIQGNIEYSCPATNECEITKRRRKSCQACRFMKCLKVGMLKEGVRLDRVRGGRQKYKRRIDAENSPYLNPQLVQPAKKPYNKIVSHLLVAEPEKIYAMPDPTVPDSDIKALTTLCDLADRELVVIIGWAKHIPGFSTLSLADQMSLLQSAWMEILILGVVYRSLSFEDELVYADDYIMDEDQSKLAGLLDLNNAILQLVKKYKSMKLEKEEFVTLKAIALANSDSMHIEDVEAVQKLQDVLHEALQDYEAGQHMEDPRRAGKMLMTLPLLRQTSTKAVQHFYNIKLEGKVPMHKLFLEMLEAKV
structure (smiles),measurement,setting,value
COCCOC(=O)c1ccccc1C(=O)OCCOC,outcome,[1],inactive
same,AC50,[2],120 µM (active)
same,outcome,[3],inactive
same,outcome,[4],inactive
same,outcome,[5],inactive
same,outcome,[6],inactive
same,outcome,[7],inactive
same,outcome,[8],inactive
same,outcome,[9],inactive
same,outcome,[10],inactive
same,outcome,[11],inactive
same,outcome,[12],inactive
same,outcome,[13],inactive
same,outcome,[14],inactive
same,outcome,[15],inactive
same,outcome,[16],inactive
COc1ccc(CCC(C)=O)cc1,outcome,[1],inactive
same,outcome,[2],inactive
same,outcome,[3],inactive
same,outcome,[4],inactive
same,outcome,[5],inactive
same,outcome,[6],inactive
same,outcome,[7],inactive
same,outcome,[8],inactive
same,outcome,[9],inactive
same,outcome,[10],inactive
same,outcome,[11],inactive
same,outcome,[12],inactive
same,outcome,[13],inactive
same,outcome,[17],inactive
same,outcome,[15],inactive
same,outcome,[16],inactive
N#Cc1ccc(CC(=O)c2cccc(C(F)(F)F)c2)cc1,outcome,[1],inactive
same,AC50,[2],5.18 µM (active)
same,outcome,[3],inactive
same,outcome,[4],inactive
same,outcome,[5],inactive
same,outcome,[6],inactive
same,outcome,[7],inactive
same,outcome,[8],inactive
same,outcome,[9],inactive
same,outcome,[10],inactive
same,outcome,[11],inactive
same,outcome,[12],inactive
same,AC50,[13],26.3 µM (active)
same,outcome,[14],inactive
same,outcome,[18],inactive
same,outcome,[17],inactive
same,outcome,[19],inactive
same,outcome,[20],inactive
CCOCCOCCOCC,outcome,[1],inactive
same,outcome,[2],inactive
same,outcome,[3],inactive
same,outcome,[4],inactive
same,outcome,[5],inactive
same,outcome,[6],inactive
same,outcome,[7],inactive
same,outcome,[8],inactive
same,outcome,[9],inactive
same,outcome,[10],inactive
same,outcome,[11],inactive
same,outcome,[12],inactive
same,outcome,[13],inactive
same,outcome,[17],inactive
same,outcome,[15],inactive
same,outcome,[16],inactive
same,outcome,[20],inactive
CCN(CC)C(=O)N(CC)CC,outcome,[1],inactive
same,AC50,[2],52 µM (active)
same,outcome,[3],inactive
same,outcome,[4],inactive
same,outcome,[5],inactive
same,outcome,[6],inactive
same,outcome,[7],inactive
same,outcome,[8],inactive
same,outcome,[9],inactive
same,outcome,[10],inactive
same,outcome,[11],inactive
same,outcome,[12],inactive
same,outcome,[13],inactive
same,outcome,[14],inactive
same,outcome,[17],inactive
CCCCCCCCCCCC(=O)OC[C@@H](O)[C@H]1OC[C@H](O)[C@H]1O,outcome,[1],inactive
same,outcome,[2],inactive
same,outcome,[3],inactive
same,outcome,[4],inactive
same,outcome,[5],inactive
same,outcome,[6],inactive
same,outcome,[7],inactive
same,outcome,[8],inactive
same,outcome,[9],inactive
same,outcome,[10],inactive
same,outcome,[11],inactive
same,outcome,[12],inactive
same,outcome,[13],inactive
same,outcome,[18],inactive
same,outcome,[17],inactive
same,outcome,[15],inactive
same,outcome,[16],inactive
same,outcome,[19],inactive
same,outcome,[20],inactive
CCCC[P+](CCCC)(CCCC)CCCC,outcome,[1],inactive
same,outcome,[2],inactive
same,outcome,[3],inactive
same,outcome,[4],inactive
same,outcome,[5],inactive
same,outcome,[6],inactive
same,outcome,[7],inactive
same,outcome,[8],inactive
same,outcome,[9],inactive
same,outcome,[10],inactive
same,outcome,[11],inactive
same,outcome,[12],inactive
same,outcome,[13],inactive
same,outcome,[14],inactive
same,outcome,[17],inactive
same,outcome,[15],inactive
same,outcome,[16],inactive
CC(=O)Nc1ccc(C(=O)CCl)cc1,AC50,[1],9 µM (active)
same,outcome,[2],inactive
same,outcome,[3],inactive
same,outcome,[4],inactive
same,AC50,[5],8.57 µM (active)
same,AC50,[6],8.32 µM (active)
same,AC50,[7],8.67 µM (active)
same,outcome,[8],inactive
same,outcome,[9],inactive
same,outcome,[10],inactive
same,outcome,[11],inactive
same,outcome,[12],inactive
same,AC50,[13],8.84 µM (active)
same,AC50,[17],7.85 µM (active)
